15-hLO inh: inhibitors of human 15-lipoxygenase (ALOX15) | purified 15hLO-1, xylenol orange hydroperoxide absorbance | Potency, µM (series often up to 57.1 µM), for inactives: at the top dose activity change, negative = inhibition, most hits filed as inhibitors | AID 887 | P16050 | 1.4% of 74,000 active; also: % is scaled to controls: 0 for no effect and ±100 for the full control effect; nearly all actives have a fitted effect of over 55% in size
Target sequence (P16050 whole entry, looked up): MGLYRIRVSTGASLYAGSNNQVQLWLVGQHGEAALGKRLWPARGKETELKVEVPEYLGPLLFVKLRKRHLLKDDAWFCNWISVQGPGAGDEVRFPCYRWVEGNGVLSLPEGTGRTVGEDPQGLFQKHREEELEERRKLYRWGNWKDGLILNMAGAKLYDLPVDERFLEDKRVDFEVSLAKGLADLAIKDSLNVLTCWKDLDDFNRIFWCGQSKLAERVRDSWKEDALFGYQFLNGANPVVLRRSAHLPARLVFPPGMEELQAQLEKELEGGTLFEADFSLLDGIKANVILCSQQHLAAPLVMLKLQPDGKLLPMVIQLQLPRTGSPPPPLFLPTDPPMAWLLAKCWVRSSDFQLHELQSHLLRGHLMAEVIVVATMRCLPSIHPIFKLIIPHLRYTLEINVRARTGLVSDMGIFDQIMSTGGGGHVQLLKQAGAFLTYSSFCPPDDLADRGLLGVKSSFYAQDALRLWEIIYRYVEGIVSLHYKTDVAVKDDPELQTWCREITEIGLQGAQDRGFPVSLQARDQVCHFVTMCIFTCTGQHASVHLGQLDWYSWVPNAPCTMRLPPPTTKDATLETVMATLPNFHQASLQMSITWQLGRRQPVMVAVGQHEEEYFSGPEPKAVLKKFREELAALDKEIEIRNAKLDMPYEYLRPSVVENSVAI
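Hydroperoxide formed from arachidonic acid (50 uM) by purified human 15hLO-1 (40 nM) oxidizes ferrous iron, and the ferric-xylenol orange complex is read at 573 versus 405 nm. Compounds were preincubated 15 min; reaction ran 6 min at room temperature.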
IkB signaling: IkB pathway inhibition in ABC-DLBCL cells; ABC-DLBCL IkBa-CBG/CBR dual luciferase ratio, 4 h; response scale: scaled: untreated 0%, proteasome inhibitor 100%; Potency, µM (doses to about 57.1 µM), without a hit: at the top dose IkBa stabilization activation; 0.04% of 110,000 active; active = well fitted curve in the direction sought with a large enough effect in the signal ratio, not every such curve was filed as active; inconclusive = small, poorly fitted or top-dose-only effect, or a change in a side signal; the % refers to the signal ratio;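 also: the direction sought is a rising ratio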
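Luminescence ratio of IκBα-fused green versus native red beetle luciferase in OCI-Ly3 cells, 4 h post-doxycycline with compound; red signal alone, scaled from basal (0%) to zero light (-100%), flagged nonspecific or cytotoxic effects.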
Hsp90 Hop PPI: changes Hsp90-Hop TPR2A binding signal, up or down; AlphaScreen TPR2A-His6 binding biotin-Hsp90 C-terminal peptide; Potency, µM (top dose mostly 57 µM), for inactives: at the highest dose activity change, negative = inhibition; 0.44% of 71,000 active; AID 595; active = well fitted curve in either direction with a large enough effect; inconclusive = small, poorly fitted or top-dose-only effect, or another doubt; also: % is scaled to controls: 0 for no effect and ±100 for the full control effect
CRE Fsk mod: modulators of forskolin-stimulated CRE signaling in CHO cells | 2.5% of 71,000 active | CHO CRE-bla reporter (cAMP response element driving beta-lactamase), forskolin EC10, beta-lactamase ratio | Potency, µM (doses to about 38.2 µM), inactives show top-dose activity change, negative = inhibition, usual class: activators; active = well fitted activation curve with a large enough effect in the signal ratio, with a control signal flat, not every such curve was filed as active; inconclusive = small, poorly fitted or top-dose-only effect, or effect the other way, or a change in a side signal; the % refers to the signal ratio; also: % of control where 0% means no effect
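Using CellSensor CRE-bla CHO cells in Opti-MEM with 0.5% dialyzed FBS, compounds were titrated with EC10 NKH 477 for 3 h at 37 °C. CCF4 ratio (460/530 nm) gave %Activity; AC50 derived.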
Tau filament bind: binds recombinant human tau filaments. P10636. recombinant tau filaments, thioflavin S fluorescence, 15 h; filaments grown with octadecylsulfate alongside compound. Potency, µM (series often up to 57.1 µM), for inactives: at the top dose activity change, negative = inhibition. 2% of 71,000 active. AID 596;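 also: % is scaled to controls: 0 for no effect and ±100 for the full control effect; actives lower thioflavin S fluorescence by blocking filaments or displacing dye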
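His-tagged recombinant human tau (exons 2, 3, 10; 1 uM final) fibrillized with 30 uM sodium octadecylsulfate, 15 h at 37 C, in pH 7.4 HEPES buffer with 10 uM thioflavine S and 5 mM DTT. Reduced ThS fluorescence (450/510 nm) marks activity.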
An asterisk follows results filed as active; i = inactive; ? = inconclusive; · = no result shown; ! = not confirmed by another sample; [ ] = another dose, or the depositor's remark. Compounds with a hit are over-represented: about 3.6% of the library has one in this group of screens. Unless noted, calls follow the shape of the dose curve; as a rule, active = well fitted curve in the direction sought with a large enough effect; inconclusive = small, poorly fitted or top-dose-only effect, or another doubt; inactive = no such curve, though single readings can be large; an effect the other way counts as inactive or inconclusive. Potency is read from the fitted curve at half-maximal effect.

SMILES	15-hLO inh	IkB signaling	Hsp90 Hop PPI	CRE Fsk mod	Tau filament bind
CCN1CCC2(CC1)C(C#N)=C(N)Oc1c2sc2nc(C)cc(C)c12	25µM*	1%	-4%	?	112%
CCOC(=O)c1c(C)[nH]c(C=Nc2ccccc2)c1O	5µM*	3%	-5%	?	4%
COCCCCC(=NOCCN)c1ccc(C(F)(F)F)cc1	-3%[25.6 µM]	1%	-3%	-18%	32µM*!
Cc1nc(NCc2ccccc2)c2nc(-c3ccccc3)n(CC(C)(C)CN(C)C)c2n1	4µM*	·	-4%	-18%	23%
CC(C)(C)[Si](C)(C)c1c2c(nc3ccc(OCc4ccccc4)cc13)-c1cccc(=O)n1C2	·	·	19%	7.9µM*	-28%
CN1/C(=C/C=N/n2cnnc2)C(C)(C)c2ccccc21	25µM*	0%	2%	9%	-5%
CC(C)n1c(SCC(=O)N2c3ccccc3Sc3ccccc32)nc2c1c(=O)n(C)c(=O)n2C	-10%	-1%	-4%	1µM*	-6%
CCCn1c(SCc2ccccn2)nc2c1c(=O)n(C)c(=O)n2C	8%	-1%	-2%	?	-10%
Nc1[nH]nc2nc3ccccc3nc12	-8%[25.6 µM]	?	-8%	?	40µM*
CCCN1C(=O)c2[nH]nc(-c3cccc(OC)c3)c2C1c1ccccn1 (stereo unspecified)	·	3%	·	·	·
CC(C)CN(CCNC(=O)CCN1N=C(c2ccccc2)CCC1=O)CC(C)C	·	-2%	·	·	·
COc1ccc(-n2c(=O)c3c4c(sc3n(Cc3cc(C)ccc3C)c2=O)CN(C(C)=O)CC4)c(OC)c1	·	7%	·	·	·
CCN1C(=C2C(=O)c3ccccc3C2=O)C=Cc2ccccc21	-28%	-3%	-11%	12%	13µM*
CN1CCc2nc(SCCOc3ccccc3)c(C#N)cc2C1	3.2µM*	?	-10%	?	68%
CCC(=O)N1c2ccccc2CC1C(=O)NCc1ccc(N(C)C)cc1 (stereo unspecified)	·	-1%	·	·	·
Cc1ccc2[nH]c(CSc3nnc(NC(=O)COc4ccccc4F)s3)cc(=O)c2c1	·	0%	·	·	·
Cc1ccc(C(=O)[C@@H]2[C@@H]3[C@@H](C(=O)[C@@H]4OC[C@H]3O4)[C@@H]3C=Cc4ccccc4N23)cc1	·	3%[11.4 µM]	?	?	32µM*
O=C(Nc1cc(F)ccc1F)c1ccc2c(c1)nnn2C1CCCC1	·	-2%	·	·	·
Clc1ccc(N2CCN(Cc3c[nH]c4ncccc34)CC2)cc1	?	?	0%	?	40µM*!
O=S(=O)(O)c1cc(O)c2c(O)c(N=Nc3cccc4ccccc34)c(S(=O)(=O)O)cc2c1	18%[11.4 µM]	-2%[11.4 µM]	?	-14%[7.6 µM]	?
CCCCCCNc1ncnc2c1sc1nc(N3CCOCC3)c3c(c12)CCCC3	·	0%	·	·	·
O=C(Nc1ccc(Nc2ccccc2)cc1)C1CC1	-6%	4%	?	3%	10µM*
CC1(C)CC(=O)C2=C(C1)OC(N)=C(C#N)C21CCN(C(=O)OCc2ccccc2)CC1	-15%	3%	0%	2%	-4%
COc1ccc(-c2ccc(CCC(=O)O)n2-c2ccccc2O)cc1	·	5%	·	·	·
Cc1ccc(NC(=O)CSc2nnc(C)s2)c(C)c1	·	0%	·	·	·
SMILES	15-hLO inh	IkB signaling	Hsp90 Hop PPI	CRE Fsk mod	Tau filament bind
CCN(Cc1ccccc1)C(=O)Cn1c(=O)n(-c2ccc(Cl)c(Cl)c2)c(=O)c2c(C)c(C(=O)N(C)C)sc21	·	0%	·	·	·
CC1=C(C(=O)Nc2cccnc2)C(c2ccc(C)cc2)n2nc(SCc3ccccc3F)nc2N1 (stereo unspecified)	·	-2%	·	·	·
Cc1ccc(S(=O)(=O)Nn2c(C)ccc2C)cc1	20µM*	0%	-9%	0%	?
Cc1ccc(CCNC(=O)CCCc2nnc3n(C)c(=O)c4sccc4n23)cc1	·	-1%	·	·	·
CCOc1ccc(N2C(=O)CC(/C=C3/N(C)c4ccccc4C3(C)C)C2=O)cc1 (stereo unspecified)	-25%	1%	-20%	?	25µM*
CN(C)C(=O)c1ccc(-c2nc(NCc3cccs3)c3ccccc3n2)cc1	0%	-3%[11.4 µM]	-4%	?	-6%
COc1ccc(NC(=O)c2cccs2)cc1OC	5%	10%	-5%	?	8%
CCOc1ccc(Cc2nccc3cc(OCC)c(OCC)cc23)cc1OCC	-29%	2%[25.6 µM]	-6%[26 µM]	1.3µM*	0%[25.6 µM]
Cc1ccc(OCC(=O)OCc2cc(=O)n3nc(C4CCCCC4)sc3n2)cc1	·	3%	·	·	·
CCNc1ncc2nc(CCc3ccccc3)c(=O)n(-c3ccccc3)c2n1	?	-3%[11.4 µM]	27%	13µM*	374%
COCCNC(=O)C1CCN(Cc2cc3ccccc3n2Cc2ccc(C)cc2)CC1	·	0%	·	·	·
COC(=O)c1ccc(N2C(=O)c3ccc(OC)c(OC)c3C2=O)cc1	11%	1%	0%	7%	11%
CN(C)C(=O)c1ccc(-c2nc(N3CCOCC3)c3ccccc3n2)cc1	?	0%[11.4 µM]	-2%	10µM*	0%
COC(=O)c1ccccc1NC(=O)CNc1cc(Cl)ccc1N1CCOCC1	-30%	?	?	7%	16µM*
COc1ccc(OC)c(NC(=O)C2CCCN2C(=O)C2CCC(C)CC2)c1 (stereo unspecified)	-11%	-2%	-9%	14%	20µM*
COc1cccc(N=Cc2ccc(O)cc2O)c1	-18%	7%	-3%	-15%	32µM*
N#Cc1c(N)n(CCCN2CCOCC2)c2nc3ccccc3nc12	-19%	-3%	?	13µM*	23%
Cc1ccc(NC(=O)CN2C=NS(=O)(=O)c3ccccc32)cc1	·	0%	·	·	·
CC(C)c1ccc(CNc2ccc(N3CCOCC3)cc2)cc1	7.9µM*	6%	?	6%	25µM*
Cc1ccc(Cn2ccnc2SCC(=O)Nc2ccc3c(c2)OCCO3)cc1	·	1%	·	·	·
Cc1cc(NC(=O)CSc2nc3c([nH]c4ccccc43)c(=O)n2-c2ccc(Cl)cc2)no1	·	2%	·	·	·
C=CCN1CCc2c(cc(O)c(O)c2Br)[C@H](c2ccccc2)C1	?	5%	10µM*	-7%	-4%
COc1ccc2nc3c(c([Si](C)(C)C(C)(C)C)c2c1)Cn1c-3cccc1=O	·	·	-9%	?	-17%
Cc1c(C(=O)Nc2nnc(C(F)(F)F)s2)oc2ccccc12	12%	·	·	·	·
CCOc1ccc(-n2c(SCC(=O)Nc3cc(C)on3)nc3c([nH]c4ccccc43)c2=O)cc1	-16%	4%	-5%	1.3µM*	i
CCOC(=O)c1c(-c2ccc(Br)cc2)csc1NC(=O)c1ccccc1F	·	1%	·	·	·
CC(C)CCn1c(NCCN(C)C)nc2c1c(=O)[nH]c(=O)n2C	3%	1%	2%	1%	2%
CC(C)Oc1cccc(-n2c(CCc3c[nH]c4ccc(Br)cc34)nc3ccccc3c2=O)c1	0%[25.6 µM]	?	-4%	?	?
CCc1ccc(CNc2ccc(O)cc2)cc1	?	?	-29%	-6%	10µM*

Screening data (PubChem)
